Assay results published in the supplement of paper PMC11732987, “Enantioselective OTUD7B fragment discovery through chemoproteomics screening and high-throughput optimisation” (Communications Chemistry, 2025).

Assays:
Assay in all cases: log2 ratio of Biotin-Ahx-Ub-VS probe labelling (fragment/DMSO); higher = less target engagement (more negative = stronger competition), active = hit call of the paper (q ≤ 0.05, log2 ratio ≤ -1)
Conditions in all cases: compound concentration: 200 uM; treatment time: 3 h
USP42 = molecular target: T1, USP42 (UniProt Q9H9J4)
T1 sequence (whole entry): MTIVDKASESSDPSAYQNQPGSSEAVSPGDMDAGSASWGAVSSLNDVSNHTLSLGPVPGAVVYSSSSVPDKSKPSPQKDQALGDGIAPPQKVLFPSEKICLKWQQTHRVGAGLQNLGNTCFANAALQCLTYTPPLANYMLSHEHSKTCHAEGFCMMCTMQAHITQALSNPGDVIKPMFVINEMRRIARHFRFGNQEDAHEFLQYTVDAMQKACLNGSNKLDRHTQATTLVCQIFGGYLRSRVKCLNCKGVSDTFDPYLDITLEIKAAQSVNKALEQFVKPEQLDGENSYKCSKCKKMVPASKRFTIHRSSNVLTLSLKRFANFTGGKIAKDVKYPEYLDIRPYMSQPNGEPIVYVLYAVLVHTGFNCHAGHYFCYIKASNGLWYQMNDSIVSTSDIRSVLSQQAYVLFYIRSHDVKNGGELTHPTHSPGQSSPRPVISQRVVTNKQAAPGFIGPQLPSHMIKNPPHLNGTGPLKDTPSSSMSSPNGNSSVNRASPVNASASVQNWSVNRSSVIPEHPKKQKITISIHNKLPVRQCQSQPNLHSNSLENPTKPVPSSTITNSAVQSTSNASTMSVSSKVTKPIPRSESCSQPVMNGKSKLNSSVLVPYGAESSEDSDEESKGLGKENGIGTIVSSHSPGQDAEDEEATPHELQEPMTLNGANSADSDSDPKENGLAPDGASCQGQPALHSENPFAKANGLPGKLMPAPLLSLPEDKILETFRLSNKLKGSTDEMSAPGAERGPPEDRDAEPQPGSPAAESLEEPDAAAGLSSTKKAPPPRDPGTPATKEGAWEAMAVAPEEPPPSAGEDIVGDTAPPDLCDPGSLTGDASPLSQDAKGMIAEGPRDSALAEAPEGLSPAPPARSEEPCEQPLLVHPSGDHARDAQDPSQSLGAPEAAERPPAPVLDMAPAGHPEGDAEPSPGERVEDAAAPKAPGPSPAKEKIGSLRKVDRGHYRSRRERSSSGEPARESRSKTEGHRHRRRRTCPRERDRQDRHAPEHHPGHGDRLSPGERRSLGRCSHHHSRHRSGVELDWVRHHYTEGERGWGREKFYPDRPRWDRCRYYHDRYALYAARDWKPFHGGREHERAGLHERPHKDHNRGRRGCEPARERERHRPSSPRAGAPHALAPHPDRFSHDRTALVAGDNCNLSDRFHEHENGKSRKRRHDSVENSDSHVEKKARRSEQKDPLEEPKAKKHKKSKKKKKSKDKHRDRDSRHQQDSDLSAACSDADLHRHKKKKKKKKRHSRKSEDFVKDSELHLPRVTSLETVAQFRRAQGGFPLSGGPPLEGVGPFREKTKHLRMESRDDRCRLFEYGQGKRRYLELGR
Outline: (§1)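 HEK293T lysate in Tris/CHAPS/IGEPAL buffer with protease inhibitors (495 µg per sample) was given fragment at 200 µM or vehicle for 3 h, in triplicate. It then received Biotin-Ahx-Ub-VS at 0.5 µM final for 1 h. Labelled DUBs were NeutrAvidin-enriched, digested with LysC and trypsin, and run by diaPASEF LC-MS/MS. Values are average log2 fragment/vehicle ratios by unpaired t-test on global-median-normalised Spectronaut quantities of proteins with ≥2 unique peptides.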

USP46 = USP46 (UniProt P62068)
Outline: as §1

USP47 = molecular target: T2, USP47 (UniProt Q96K76)
T2 sequence (whole entry): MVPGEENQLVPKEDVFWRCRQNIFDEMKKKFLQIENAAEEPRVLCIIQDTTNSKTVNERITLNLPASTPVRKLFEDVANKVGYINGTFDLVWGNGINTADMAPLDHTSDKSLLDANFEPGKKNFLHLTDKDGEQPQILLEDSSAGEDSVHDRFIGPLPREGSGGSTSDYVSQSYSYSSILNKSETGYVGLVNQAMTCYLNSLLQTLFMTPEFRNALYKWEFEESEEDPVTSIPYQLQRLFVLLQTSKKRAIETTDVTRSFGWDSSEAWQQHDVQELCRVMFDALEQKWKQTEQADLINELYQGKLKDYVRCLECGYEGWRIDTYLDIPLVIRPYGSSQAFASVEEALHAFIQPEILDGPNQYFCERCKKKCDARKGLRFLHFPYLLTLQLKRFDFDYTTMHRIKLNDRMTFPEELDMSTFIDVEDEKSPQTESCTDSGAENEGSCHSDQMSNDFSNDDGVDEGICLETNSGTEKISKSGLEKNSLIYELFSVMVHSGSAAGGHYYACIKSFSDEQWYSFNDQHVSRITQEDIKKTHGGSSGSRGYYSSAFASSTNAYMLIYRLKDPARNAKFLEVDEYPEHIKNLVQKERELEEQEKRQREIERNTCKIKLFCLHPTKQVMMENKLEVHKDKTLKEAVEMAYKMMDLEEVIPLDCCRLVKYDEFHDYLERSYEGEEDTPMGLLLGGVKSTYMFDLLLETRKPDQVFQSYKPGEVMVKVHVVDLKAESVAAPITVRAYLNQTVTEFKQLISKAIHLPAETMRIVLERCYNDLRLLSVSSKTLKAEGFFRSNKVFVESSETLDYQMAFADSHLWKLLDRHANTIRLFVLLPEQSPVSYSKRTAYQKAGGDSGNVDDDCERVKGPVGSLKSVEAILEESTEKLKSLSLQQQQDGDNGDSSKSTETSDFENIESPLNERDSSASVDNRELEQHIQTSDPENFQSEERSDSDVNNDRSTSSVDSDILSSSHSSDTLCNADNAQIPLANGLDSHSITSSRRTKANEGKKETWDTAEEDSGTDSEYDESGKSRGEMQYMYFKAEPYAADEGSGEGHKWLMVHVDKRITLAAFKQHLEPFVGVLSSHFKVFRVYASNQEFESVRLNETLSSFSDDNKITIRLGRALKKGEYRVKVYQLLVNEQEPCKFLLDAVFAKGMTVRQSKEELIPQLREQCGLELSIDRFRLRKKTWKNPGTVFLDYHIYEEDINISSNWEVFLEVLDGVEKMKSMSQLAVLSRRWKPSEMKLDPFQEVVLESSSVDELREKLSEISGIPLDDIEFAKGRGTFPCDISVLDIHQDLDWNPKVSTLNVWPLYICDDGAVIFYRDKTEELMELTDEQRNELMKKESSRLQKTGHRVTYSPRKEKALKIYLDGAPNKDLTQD
Outline: as §1

USP48 = molecular target: T3, USP48 (UniProt Q86UV5)
T3 sequence (whole entry): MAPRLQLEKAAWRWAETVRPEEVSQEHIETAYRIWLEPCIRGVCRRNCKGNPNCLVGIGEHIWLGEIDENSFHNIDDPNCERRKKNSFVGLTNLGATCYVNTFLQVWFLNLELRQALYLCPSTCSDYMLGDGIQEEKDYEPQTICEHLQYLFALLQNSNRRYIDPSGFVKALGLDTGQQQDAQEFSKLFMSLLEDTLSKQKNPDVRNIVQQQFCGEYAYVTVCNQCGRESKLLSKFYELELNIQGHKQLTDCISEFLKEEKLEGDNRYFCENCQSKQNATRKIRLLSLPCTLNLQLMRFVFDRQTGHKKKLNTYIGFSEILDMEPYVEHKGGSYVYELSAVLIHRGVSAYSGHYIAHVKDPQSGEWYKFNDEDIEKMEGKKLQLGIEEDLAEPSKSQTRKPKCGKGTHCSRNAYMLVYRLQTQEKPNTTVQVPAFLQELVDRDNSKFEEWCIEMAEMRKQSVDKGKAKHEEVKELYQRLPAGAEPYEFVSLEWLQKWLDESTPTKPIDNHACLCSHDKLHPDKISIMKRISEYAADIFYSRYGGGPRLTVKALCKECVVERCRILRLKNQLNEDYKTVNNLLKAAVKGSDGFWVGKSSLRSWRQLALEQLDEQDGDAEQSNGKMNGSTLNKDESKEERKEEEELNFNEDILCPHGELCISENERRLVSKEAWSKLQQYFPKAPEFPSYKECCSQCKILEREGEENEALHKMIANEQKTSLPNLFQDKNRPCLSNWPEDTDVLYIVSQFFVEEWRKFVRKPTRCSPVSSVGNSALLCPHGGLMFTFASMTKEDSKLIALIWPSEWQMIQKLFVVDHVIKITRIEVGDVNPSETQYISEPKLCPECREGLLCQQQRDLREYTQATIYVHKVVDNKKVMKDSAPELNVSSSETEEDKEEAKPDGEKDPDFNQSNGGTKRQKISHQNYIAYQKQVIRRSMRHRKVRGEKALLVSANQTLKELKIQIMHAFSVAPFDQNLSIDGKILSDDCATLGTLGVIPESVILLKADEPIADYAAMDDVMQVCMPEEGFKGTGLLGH
Outline: as §1

USP5 = molecular target: T4, USP5 (UniProt P45974)
T4 sequence (whole entry): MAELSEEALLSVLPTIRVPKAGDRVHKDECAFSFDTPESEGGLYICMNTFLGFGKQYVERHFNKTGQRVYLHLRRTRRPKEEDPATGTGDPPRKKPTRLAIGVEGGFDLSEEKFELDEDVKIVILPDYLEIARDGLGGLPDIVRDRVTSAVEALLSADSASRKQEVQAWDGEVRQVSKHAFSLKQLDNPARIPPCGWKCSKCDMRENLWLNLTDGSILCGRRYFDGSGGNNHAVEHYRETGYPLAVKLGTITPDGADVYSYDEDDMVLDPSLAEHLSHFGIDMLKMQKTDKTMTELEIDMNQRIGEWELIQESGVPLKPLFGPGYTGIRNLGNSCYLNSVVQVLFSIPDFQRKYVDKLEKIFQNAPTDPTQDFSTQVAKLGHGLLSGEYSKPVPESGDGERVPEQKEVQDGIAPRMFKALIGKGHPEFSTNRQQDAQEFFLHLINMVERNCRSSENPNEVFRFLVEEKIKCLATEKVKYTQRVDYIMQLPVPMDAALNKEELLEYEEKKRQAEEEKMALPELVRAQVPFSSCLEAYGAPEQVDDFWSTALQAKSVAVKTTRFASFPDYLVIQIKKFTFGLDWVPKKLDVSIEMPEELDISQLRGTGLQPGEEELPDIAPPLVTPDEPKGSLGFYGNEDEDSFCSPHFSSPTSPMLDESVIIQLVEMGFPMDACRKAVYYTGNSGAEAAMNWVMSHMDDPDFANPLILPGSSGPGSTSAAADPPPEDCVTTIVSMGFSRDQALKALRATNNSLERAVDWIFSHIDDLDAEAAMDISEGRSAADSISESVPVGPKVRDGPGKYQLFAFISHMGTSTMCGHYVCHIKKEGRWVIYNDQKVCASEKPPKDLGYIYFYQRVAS
Outline: as §1

USP54 = USP54 (UniProt Q70EL1)
Outline: as §1

USP7 = USP7 (UniProt Q93009)
Outline: as §1

USP8 = molecular target: T5, USP8 (UniProt P40818)
T5 sequence (whole entry): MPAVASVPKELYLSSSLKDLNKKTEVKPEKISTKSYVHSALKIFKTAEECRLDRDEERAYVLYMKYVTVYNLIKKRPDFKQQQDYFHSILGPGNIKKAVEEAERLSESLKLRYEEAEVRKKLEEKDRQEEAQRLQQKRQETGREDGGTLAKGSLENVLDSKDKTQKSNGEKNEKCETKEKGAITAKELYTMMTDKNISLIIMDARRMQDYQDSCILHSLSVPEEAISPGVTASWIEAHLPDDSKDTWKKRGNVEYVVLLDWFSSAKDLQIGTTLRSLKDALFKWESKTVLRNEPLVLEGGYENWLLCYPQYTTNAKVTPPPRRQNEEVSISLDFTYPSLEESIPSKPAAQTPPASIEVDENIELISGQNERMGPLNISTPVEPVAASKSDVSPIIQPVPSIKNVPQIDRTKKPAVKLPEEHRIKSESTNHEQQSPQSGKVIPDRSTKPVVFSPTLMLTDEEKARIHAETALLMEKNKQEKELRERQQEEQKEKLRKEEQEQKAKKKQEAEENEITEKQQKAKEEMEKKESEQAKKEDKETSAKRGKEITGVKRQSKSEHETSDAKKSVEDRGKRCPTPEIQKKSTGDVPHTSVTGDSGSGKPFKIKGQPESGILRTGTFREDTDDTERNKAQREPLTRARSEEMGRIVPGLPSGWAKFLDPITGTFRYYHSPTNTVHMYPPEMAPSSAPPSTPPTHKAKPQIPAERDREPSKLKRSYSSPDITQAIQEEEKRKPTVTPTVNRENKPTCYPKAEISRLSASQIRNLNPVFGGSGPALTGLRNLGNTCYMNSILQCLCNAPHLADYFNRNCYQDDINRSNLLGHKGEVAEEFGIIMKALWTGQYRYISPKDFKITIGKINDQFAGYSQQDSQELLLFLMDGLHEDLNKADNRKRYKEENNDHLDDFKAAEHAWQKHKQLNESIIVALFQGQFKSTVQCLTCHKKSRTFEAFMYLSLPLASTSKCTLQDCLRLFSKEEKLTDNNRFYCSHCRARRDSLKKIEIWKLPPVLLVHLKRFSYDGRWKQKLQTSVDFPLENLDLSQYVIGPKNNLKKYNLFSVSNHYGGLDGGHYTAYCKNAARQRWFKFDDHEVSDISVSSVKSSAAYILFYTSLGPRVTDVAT
Outline: as §1

Measured: log2 ratio of Biotin-Ahx-Ub-VS probe labelling

Sequence of USP46 (P62068 whole entry): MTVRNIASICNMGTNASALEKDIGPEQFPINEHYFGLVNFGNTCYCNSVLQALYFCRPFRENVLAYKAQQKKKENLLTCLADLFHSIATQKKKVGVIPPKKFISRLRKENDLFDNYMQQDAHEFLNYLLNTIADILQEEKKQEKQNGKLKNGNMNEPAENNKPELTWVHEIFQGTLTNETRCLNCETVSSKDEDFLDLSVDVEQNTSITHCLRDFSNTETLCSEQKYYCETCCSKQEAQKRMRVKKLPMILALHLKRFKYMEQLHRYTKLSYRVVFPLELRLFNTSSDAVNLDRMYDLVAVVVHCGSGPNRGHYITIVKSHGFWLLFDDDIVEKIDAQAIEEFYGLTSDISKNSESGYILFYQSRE
Sequence of USP7 (Q93009 whole entry, looked up): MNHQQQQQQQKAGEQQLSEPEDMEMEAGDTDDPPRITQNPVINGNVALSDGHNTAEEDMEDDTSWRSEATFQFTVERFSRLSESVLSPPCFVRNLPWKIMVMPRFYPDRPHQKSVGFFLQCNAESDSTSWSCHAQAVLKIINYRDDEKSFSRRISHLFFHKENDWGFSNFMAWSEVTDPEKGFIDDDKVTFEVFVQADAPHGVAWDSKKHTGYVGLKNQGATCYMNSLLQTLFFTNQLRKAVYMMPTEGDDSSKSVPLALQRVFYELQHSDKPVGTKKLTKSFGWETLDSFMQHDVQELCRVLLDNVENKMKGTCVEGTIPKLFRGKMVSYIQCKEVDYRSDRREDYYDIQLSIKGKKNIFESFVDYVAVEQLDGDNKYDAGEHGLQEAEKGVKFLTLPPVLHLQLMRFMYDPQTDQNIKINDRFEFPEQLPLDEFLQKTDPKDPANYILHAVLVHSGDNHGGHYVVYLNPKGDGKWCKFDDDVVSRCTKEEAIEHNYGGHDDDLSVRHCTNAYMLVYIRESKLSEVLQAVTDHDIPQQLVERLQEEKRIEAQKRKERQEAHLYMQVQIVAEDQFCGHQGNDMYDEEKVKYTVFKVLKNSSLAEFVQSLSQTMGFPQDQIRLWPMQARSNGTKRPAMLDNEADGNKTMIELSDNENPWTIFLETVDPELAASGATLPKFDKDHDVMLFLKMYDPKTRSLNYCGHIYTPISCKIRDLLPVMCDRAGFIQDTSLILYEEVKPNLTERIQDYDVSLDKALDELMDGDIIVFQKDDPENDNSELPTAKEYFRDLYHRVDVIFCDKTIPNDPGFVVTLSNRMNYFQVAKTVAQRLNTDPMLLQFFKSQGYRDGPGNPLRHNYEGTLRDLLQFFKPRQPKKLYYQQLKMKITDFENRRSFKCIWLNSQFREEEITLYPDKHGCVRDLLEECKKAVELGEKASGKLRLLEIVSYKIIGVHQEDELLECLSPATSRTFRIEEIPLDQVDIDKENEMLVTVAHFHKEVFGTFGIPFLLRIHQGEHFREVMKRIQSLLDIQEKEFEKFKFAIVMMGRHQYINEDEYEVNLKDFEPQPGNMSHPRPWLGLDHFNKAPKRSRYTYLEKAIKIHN
Sequence of USP54 (Q70EL1 whole entry): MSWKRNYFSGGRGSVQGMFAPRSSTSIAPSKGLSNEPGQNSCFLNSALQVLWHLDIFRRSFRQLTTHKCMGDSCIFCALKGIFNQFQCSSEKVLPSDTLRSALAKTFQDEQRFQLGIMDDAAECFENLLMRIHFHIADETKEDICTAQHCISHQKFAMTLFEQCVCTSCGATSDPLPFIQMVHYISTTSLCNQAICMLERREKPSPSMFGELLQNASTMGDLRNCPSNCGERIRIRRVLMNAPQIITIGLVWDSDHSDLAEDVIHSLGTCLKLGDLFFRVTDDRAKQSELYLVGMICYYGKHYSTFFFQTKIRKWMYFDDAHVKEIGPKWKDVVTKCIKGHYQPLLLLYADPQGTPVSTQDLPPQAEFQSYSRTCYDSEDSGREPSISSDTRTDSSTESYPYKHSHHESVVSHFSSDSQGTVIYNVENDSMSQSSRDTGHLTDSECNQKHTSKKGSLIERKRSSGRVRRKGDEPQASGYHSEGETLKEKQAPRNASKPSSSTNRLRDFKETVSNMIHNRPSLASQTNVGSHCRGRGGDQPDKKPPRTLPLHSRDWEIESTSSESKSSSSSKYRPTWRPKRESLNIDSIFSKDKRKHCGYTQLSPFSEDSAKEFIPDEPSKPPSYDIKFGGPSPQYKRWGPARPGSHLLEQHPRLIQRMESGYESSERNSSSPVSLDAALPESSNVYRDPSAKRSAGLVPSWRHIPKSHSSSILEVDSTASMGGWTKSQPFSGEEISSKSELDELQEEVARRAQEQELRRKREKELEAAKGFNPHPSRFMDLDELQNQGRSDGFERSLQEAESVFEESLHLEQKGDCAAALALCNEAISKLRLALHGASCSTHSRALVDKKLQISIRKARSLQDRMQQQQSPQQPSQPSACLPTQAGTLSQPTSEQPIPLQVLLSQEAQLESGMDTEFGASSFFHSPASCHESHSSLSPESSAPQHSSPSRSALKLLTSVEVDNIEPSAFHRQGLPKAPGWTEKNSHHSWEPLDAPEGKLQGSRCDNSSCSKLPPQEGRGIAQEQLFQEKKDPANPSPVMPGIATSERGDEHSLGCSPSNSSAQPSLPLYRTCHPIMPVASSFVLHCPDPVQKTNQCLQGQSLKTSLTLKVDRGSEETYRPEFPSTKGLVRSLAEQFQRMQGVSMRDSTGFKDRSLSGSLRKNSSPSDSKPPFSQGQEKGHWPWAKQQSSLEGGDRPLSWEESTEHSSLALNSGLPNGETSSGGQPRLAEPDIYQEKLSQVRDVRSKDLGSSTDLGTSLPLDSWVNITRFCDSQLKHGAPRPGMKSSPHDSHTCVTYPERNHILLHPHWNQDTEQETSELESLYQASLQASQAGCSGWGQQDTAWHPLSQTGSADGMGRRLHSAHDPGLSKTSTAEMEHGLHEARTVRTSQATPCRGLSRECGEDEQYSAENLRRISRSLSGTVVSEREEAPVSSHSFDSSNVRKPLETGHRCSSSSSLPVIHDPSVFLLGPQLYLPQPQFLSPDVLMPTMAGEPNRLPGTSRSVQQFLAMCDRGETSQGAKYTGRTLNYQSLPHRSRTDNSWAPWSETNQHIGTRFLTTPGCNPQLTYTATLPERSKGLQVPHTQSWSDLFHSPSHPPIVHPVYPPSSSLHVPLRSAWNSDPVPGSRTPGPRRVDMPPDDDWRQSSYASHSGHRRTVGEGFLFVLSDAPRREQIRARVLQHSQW

Cl.O=C(CCl)N1CC(c2ccc(Br)cn2)C1
active: USP7 -1.29
inactive: USP42 0.0546 | USP46 -0.129 | USP47 -0.944 | USP48 -0.383 | USP5 0.197 | USP54 0.556 | USP8 -0.318
